An excerpt weighted towards active compounds, which were near 2.4% of everything screened.
POLI inh – DNA polymerase iota (human) inhibition | Pol iota fluorescent replication assay, 10 min | hit rate 1% among 390,000 | Q9UNA4 | Potency, µM (top dose mostly 115 µM), hits mostly inhibitors
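Pol iota at 10 nM preincubated 15 min with compounds at room temperature; reaction started with fluorescent substrate, 50 nM final. Fluorescence read kinetically at 0 and 10 min; buffer-only wells as negative control.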
FEN1 inh – blocks human flap endonuclease 1; P39748; Recombinant FEN1 flap cleavage, fluorescence, 15 min; Potency, µM (doses to about 114 µM), most hits filed as inhibitors; hit rate 0.35% among 390,000; AID 588795; further: nearly all actives have a fitted effect of over 65% in size
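FEN1 at 10 nM, compound pretreatment for 15 min (room temperature), 50 nM final substrate to initiate; endpoint reads at 0 and 15 min; DMSO-only plates used as vehicle background.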
POLB inh – blocks human DNA polymerase beta activity; P06746; Pol beta primer extension/strand displacement, fluorescence kinetic; Potency, µM (doses to about 114 µM), most hits filed as inhibitors; hit rate 1.3% among 340,000; AID 485314
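10 nM enzyme + cpd, 15 min RT; start with substrate 50 nM final; read 0 min and after 10 min RT. Corrected, normalized data; 4-parameter Hill curve fit.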
Pol eta inh – blocks human DNA polymerase eta activity; recombinant Pol eta, fluorescent DNA replication assay; Potency, µM (series often up to 114 µM), most hits filed as inhibitors; Q9Y253; hit rate 1.2% among 390,000
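Pol eta at 10 nM preincubated with compounds 15 min at room temperature; reaction started with fluorescent substrate (50 nM final) and read kinetically at 0 and 10 min.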
TDP1 inh – TDP1 (human) enzyme inhibition | hit rate 0.28% among 350,000 | recombinant TDP1, AlphaScreen DNA substrate cleavage | AID 485290 | Q9NUW8 | Potency, µM (series often up to 130 µM), usual class: inhibitors; further: nearly all actives have a fitted effect of over 40% in size
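Steps: enzyme plus compound, 15 min RT; add biotin/phosphotyrosine-FITC oligonucleotide (15 nM final), react 5 min; add donor/acceptor beads (10 ug/ml final), 10 min; read AlphaScreen. Tdp1 at 1 nM final.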
POLK inh – DNA polymerase kappa (human) inhibition; Q9UBT6; purified Pol kappa, fluorescent DNA synthesis assay, 10 min; Potency, µM (titrated, usually from 107 µM), hits mostly inhibitors; hit rate 0.53% among 400,000; AID 588579
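Kinetic fluorescence screen: compound preincubated 15 min RT with 10 nM enzyme; 50 nM substrate (final) initiates; reads at 0/10 min.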
TbPGK inh – TbPGK inhibition, hit validation; shares compounds with POLK inh; TbPGK coupled GAPDH assay, Kinase-Glo luminescence; Potency, µM (titrated, usually from 57.5 µM), usual class: inhibitors; hit rate 79% among 500; AID 686980; further: nearly all actives have a fitted effect of over 65% in size
Target sequence (P07378 whole entry, looked up): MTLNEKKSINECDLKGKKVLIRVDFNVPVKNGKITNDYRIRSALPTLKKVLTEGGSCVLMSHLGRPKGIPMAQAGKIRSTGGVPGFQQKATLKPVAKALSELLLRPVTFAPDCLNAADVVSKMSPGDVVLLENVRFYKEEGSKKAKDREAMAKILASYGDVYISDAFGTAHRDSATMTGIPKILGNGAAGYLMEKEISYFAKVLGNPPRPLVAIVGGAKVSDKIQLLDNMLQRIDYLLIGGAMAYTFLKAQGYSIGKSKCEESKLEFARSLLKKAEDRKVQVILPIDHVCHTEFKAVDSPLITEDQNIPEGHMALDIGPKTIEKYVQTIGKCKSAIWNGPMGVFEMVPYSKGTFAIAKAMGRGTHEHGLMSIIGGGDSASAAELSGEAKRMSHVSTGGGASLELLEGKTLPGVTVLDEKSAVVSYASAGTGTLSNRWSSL
Pol iota confirm – Confirm cherry-picked inhibitors of human polymerase iota. hit rate 77% among 1,500. AID 720496. shares compounds with POLK inh. Potency, µM, actives largely listed as inhibitors. Pol iota primer extension, TAMRA/BHQ fluorescence
A number is an active result; - = inactive; ? = inconclusive; . = no result given; ! = not active in a repeat; [ ] = another dose, or the depositor's remark. The call rests on the fitted dose curve; in most records, active means well fitted curve in the direction sought with a large enough effect; inconclusive means small, poorly fitted or top-dose-only effect, or another doubt; inactive means no such curve, though single readings can be large; an effect the other way counts as inactive or inconclusive.

SMILES | POLI inh | FEN1 inh | POLB inh | Pol eta inh | TDP1 inh | POLK inh | TbPGK inh | others
O=C(CCNS(=O)(=O)c1ccccc1)OCC(=O)c1ccc(F)cc1 | - | - | . | - | - | - | .
Cc1ccc(NC(=O)CN2C(=O)S/C(=C\c3ccc(-c4cccc(C(=O)O)c4C)o3)C2=O)cc1C | 10µM | 50.1µM | 10µM | 8.91µM | 79.4µM | 89.1µM | 4.11µM
COc1cc2c(cc1OC)C(COc1cc(C)cc(C)c1)N(C(=O)C(C)(C)C)CC2 (stereo not given) | - | - | - | ? | - | - | .
COCCn1c(C)cc(C2=NNC(=NC3CC3)SC2)c1C | - | - | - | - | - | - | 16µM
COc1cc2c(ccc3cc(OC)c(OC)c(O)c32)cc1O | ? | 22.4µM | 1.41µM | 3.16µM | . | 7.94µM | 1.46µM
CC(C)(C)n1ncc2c(=O)n(Cc3ccccc3C(F)(F)F)cnc21 | - | - | . | . | . | - | .
Oc1ccc(/C=N/n2c(-c3ccccc3)n[nH]c2=S)cc1 | - | - | - | - | . | - | .
O=C(CSc1nnc2scc(-c3ccccc3)n12)Nc1nsc(-c2ccccc2)n1 | ? | ? | ? | ? | - | - | . | Pol iota confirm=37.7
COc1ccc(-n2nc(C(=O)Nc3ccc(OC)c(OC)c3)c3c4ccccc4n(C)c3c2=O)cc1 | ? | - | - | ? | - | - | . | Pol iota confirm=4.74
C/C=C/C=C/C=O | . | . | . | . | - | . | .
CCCS(=O)(=O)c1cnc(C2COc3ccccc3O2)nc1N (stereo not given) | - | - | - | - | . | - | 18.3µM
Cc1ccc(-c2cc(C(=O)N/N=C/c3c(C)nn(C)c3C)c3ccccc3n2)cc1C | 22.4µM | - | ? | ? | - | - | . | Pol iota confirm=?
Cc1ccccc1C(=O)O/N=C(\N)c1ccccc1 | - | - | - | - | . | - | 15µM
O=C(Nc1ccccn1)c1cc2ccccc2o1 | - | - | - | - | - | - | 16.3µM
CCc1nn2c(=O)cc(COc3cccc(NC(=O)c4ccco4)c3)nc2s1 | 50µM | - | ? | ? | 50µM | ? | . | Pol iota confirm=?
COc1ccc(CC(=O)NC2CC(=O)N(c3cccc(F)c3)C2)cc1OC (stereo not given) | - | - | - | - | - | - | .
Cc1ccc(NC(=O)c2sccc2C)nc1 | - | - | - | - | - | - | 13µM
Cc1cc(NC(=O)c2cncc(Br)c2)ccc1NC(=O)c1cc2ccccc2o1 | ? | - | ? | 50.1µM | . | - | . | Pol iota confirm=?
Cc1ccc(C)c(NC(=O)CCS(=O)(=O)c2cccc3nsnc23)c1 | - | - | - | - | - | - | .
NC(=S)N/N=C/c1cccc(O)c1O | 79.4µM | - | - | - | - | ? | . | Pol iota confirm=67
CC(=O)N(c1ccc(Cl)cc1)C1SC(=O)N(c2ccc(C)cc2)C1=O (stereo not given) | - | - | . | . | . | - | .
C=C(C)C(=O)Nc1cccc(C2=NOC3(C2)C[C@@H](C(N)=O)N(C(=O)c2cc([N+](=O)[O-])cc([N+](=O)[O-])c2)C3)c1 (stereo not given in full) | ? | - | 14.1µM | 20µM | . | ? | ?
CCc1cccc(CC)c1NC(=O)C1CCC(CNS(=O)(=O)c2cccc3nsnc23)CC1 (stereo not given) | - | - | - | - | - | - | .
CCCCc1nn2c(=O)cc(COC(=O)c3cccc(Cl)c3)nc2s1 | - | - | - | - | - | - | .
CC1(C)CCCN(C(=O)c2coc(=O)c(Br)c2)C1 | 10µM | 56µM | 0.45µM | 0.89µM | 6.3µM | 14µM | 0.82µM
SMILES | POLI inh | FEN1 inh | POLB inh | Pol eta inh | TDP1 inh | POLK inh | TbPGK inh | others
O=C(Nc1ccc(Cc2ccc(NC(=O)Nc3cccnc3)cc2)cc1)Nc1cccnc1 | . | . | . | 44.7µM | . | . | . | Pol iota confirm=?
CCOc1ccccc1/C=C\c1nc(O)c([N+](=O)[O-])c(=O)[nH]1 | - | - | - | ? | . | - | .
CN=Cc1nc(-c2ccccc2)oc1O | ? | - | - | - | - | - | .
Cc1ccc2ccccc2[n+]1CCCCI | - | - | . | . | . | ? | .
c1ccc(-c2cn3c(n2)-c2ccccc2C3)cc1 | - | - | - | ? | - | - | 14.6µM
COc1ccccc1NC(=O)Cn1c(=O)n(-c2cccc(C(C)=O)c2)c(=O)c2c3c(sc21)CN(C(C)=O)CC3 | - | - | ? | - | - | - | .
CSC[C@H](NC(=O)Cc1c(C)c2cc3c(C)c(C)oc3cc2oc1=O)C(=O)N[C@@H](Cc1ccccc1)C(=O)O | - | - | - | - | . | - | .
CCOc1ccc(/C=C2\SC(=S)N(CCC(=O)Nc3cccc(C(=O)O)c3)C2=O)cc1 | ? | - | - | 44.7µM | . | - | . | Pol iota confirm=75.2
O=C(CBr)c1ccc(Oc2ccc(C(=O)C[n+]3ccccc3Cl)cc2)cc1 | ? | ? | . | . | . | - | .
CS(=O)(=O)NCCSCc1ccco1 | ? | - | 40µM | 71µM | . | ? | 21µM
COc1ccccc1NCCC(=O)OCC(=O)NCc1ccco1 | 6.31µM | - | 17.8µM | 5.62µM | . | 79.4µM | . | Pol iota confirm=?
CCOc1cc(/C=N/NC(=O)c2nnn(-c3nonc3N)c2C)ccc1OCc1ccc(C)cc1 | . | . | . | 10µM | . | . | . | Pol iota confirm=23.8
CC(C)C(C(=O)O)N1C(=O)/C(=C/C=C/c2ccco2)SC1=S (stereo not given) | 1.12µM | 17.8µM | 1.58µM | 0.794µM | ? | 3.16µM | 2.59µM
COc1ccc(-n2c(C)c3c(OC)cccc(=O)c3c2C)cc1 | - | - | - | ? | - | - | .
CCN(CC)c1ccc(C(=C2C=CC(=[N+](CC)CC)C=C2)c2ccc(N(CC)CC)cc2)cc1 | - | ? | . | - | . | - | 16.3µM
Cc1ccsc1/C=N/Nc1nc(=O)[nH]nc1C | - | - | - | - | - | - | 18.3µM
Cc1cnc2ccccc2c1C | - | - | . | . | . | - | .
Cc1cc(C)cc(NS(=O)(=O)c2ccc3[nH]cc(C(=O)N4CCCC4)c(=O)c3c2)c1 | - | - | - | - | - | - | .
CCn1c(=NC(=O)c2cccc(N3C(=O)CCC3=O)c2)sc2c(C)ccc(OC)c21 | - | - | - | - | - | - | .
CNS(=O)(=O)c1cccc(C(=O)OC2CCOC2=O)c1 (stereo not given) | - | - | - | - | -[0.0935 µM] | - | .

Compound activity as filed in PubChem BioAssay.
